According to PubChem BioAssay AID624169 (The Scripps Research Institute Molecular Screening Center, 2012):
The whole screen tested about 360,000 compounds, of which about 2,400 (0.67%) were called active. Shown is part of a subset that was picked to be rich in actives. Values without a mark were called inactive.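 The calls were made as follows: active = activation above a run cutoff, the mean activation of all tested compounds plus 3 SD (cut at about 14% in these data); inactive = the rest.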

biological target: 5-hydroxytryptamine receptor 2A (Mus musculus) (UniProt P35363); experiment: mouse Htr2a agonists via beta-arrestin recruitment, primary screen, cell-based, luminescence (AID 624169); details: CHO-K1 mHTR2A beta-arrestin complementation, at 7.6 µM, hits give high values, percent of 30 µM serotonin response;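 also: 0% = plate median of compound wells and 100% = 30 µM serotonin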
Sequence (P35363 whole entry, looked up): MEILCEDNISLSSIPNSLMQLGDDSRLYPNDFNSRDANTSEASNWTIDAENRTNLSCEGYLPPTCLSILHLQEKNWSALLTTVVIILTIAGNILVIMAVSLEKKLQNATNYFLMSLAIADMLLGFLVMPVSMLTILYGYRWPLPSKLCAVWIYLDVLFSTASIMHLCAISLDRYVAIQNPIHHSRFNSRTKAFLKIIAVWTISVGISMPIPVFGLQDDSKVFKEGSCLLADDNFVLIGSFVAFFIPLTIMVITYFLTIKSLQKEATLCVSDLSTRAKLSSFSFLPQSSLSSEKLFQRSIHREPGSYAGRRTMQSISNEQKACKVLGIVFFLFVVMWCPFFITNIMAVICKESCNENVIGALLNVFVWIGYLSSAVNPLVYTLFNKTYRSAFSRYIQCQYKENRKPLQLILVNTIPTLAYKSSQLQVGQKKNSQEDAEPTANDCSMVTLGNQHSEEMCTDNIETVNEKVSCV

Row | SMILES | activation
1 | C/C(=N\OCC(=O)Nc1ccc(Br)cc1)c1cccs1 | -2.57%
2 | O=Cc1cn(CCOc2ccc(F)cc2)c2ccccc12 | -3.3%
3 | O=C(NCc1ccco1)c1cccn2c(=O)c3c4c(sc3nc12)CCCC4 | 19.5% (active)
4 | CC1(C)CCSC(/C=C/c2ccccc2)=N1 | -2.29%
5 | COC(=O)c1ccccc1NC(=O)C1CCN(S(=O)(=O)c2cc(OC)ccc2OC)CC1 | -1.33%
6 | O=C(c1ccncc1)N1CCN(S(=O)(=O)c2cc(C(F)(F)F)cc(C(F)(F)F)c2)CC1 | -5.52%
7 | CN1OC[C@@H]2CN[C@H](c3ccc(-c4ccccc4)cc3)C[C@@H]21 | -5.82%
8 | O=C1CCC(C(=O)Nc2ccc(OC(F)F)cc2)N1 (stereo not given) | 2.5%
9 | COCCN(CCOC)S(=O)(=O)NC[C@H]1O[C@@H](n2cnc3c(N)ncnc32)[C@H](O)[C@@H]1O | 4.4%
10 | Cc1ccc(NC(=O)CSc2nnc(COc3ccccc3C)o2)cc1 | 40.1% (active)
11 | O=C(Nc1cc(=O)[nH]c2ncnn12)c1ccccc1Cl | 16.4% (active)
12 | CN1CCC(=O)N([C@H](CO)Cc2ccccc2)CC1 | -5.13%
13 | COC(=O)[C@]12CCCCC=C1N(Cc1ccc3c(c1)OCO3)C(=O)[C@H](CC(=O)NCc1cccs1)C2 | 7.05%
14 | CCc1ccc(CN(C)C(=O)C2CCC(=O)N(Cc3cccc(OC)c3)C2)nc1 (stereo not given) | 6.04%
15 | O=C(Nc1cccc2c1CCCC2)C1CCN(C(=O)NC2CCCCC2)CC1 | 2.77%
16 | CC(=O)c1ccc(OCC(O)CN2CCN(S(=O)(=O)c3cccc(Br)c3)CC2)cc1 (stereo not given) | 1.8%
17 | Cc1ccccc1C(=O)N1CCC(C(=O)Oc2ccc(C#N)cc2)CC1 | -3.91%
18 | Cc1ccc(OCCC(=O)OCC(=O)N2c3ccccc3NC(=O)C2(C)C)cc1 | -2.36%
19 | C/C(=N\NC(=O)CSc1nc2ccccc2c(=O)n1-c1ccccc1C)c1cccs1 | -1%
20 | CCOC(=O)/C=c1\s/c(=C\c2ccccc2OC)c(=O)n1CC(=O)N1CCOCC1 | 15.6% (active)
21 | Cc1ccc(OC(=O)c2ccccc2C(=O)OCC(F)(F)C(F)F)cc1 | -7.85%
22 | CC(C)(C)SCCSC1=CC(=O)CC(c2ccccc2)C1 (stereo not given) | -1.98%
23 | O=C(O)C1C2C=CC(O2)C1C(=O)NCCc1cccc(Cl)c1 (stereo not given) | 21.1% (active)

Row | SMILES | activation
24 | O=C(CN1CCC(O)(c2cccc(C(F)(F)F)c2)CC1)NCCc1ccccc1 | -1.29%
25 | O=C(NC(c1ccc(Cl)cc1)c1cnccn1)C1CCN(Cc2ccc(Cl)cc2)CC1 (stereo not given) | -6.28%
26 | COCCCn1cc(CN2CC(N(C)C)CS2(=O)=O)nn1 (stereo not given) | 5.48%
27 | Cc1ccc(CN2CC(N3CCC(Cc4ccccc4)CC3)CS2(=O)=O)cc1 (stereo not given) | -4.23%
28 | COc1ccc(C(=O)Nc2c(N)nc(SCC(=O)N3CCC(C)CC3)[nH]c2=O)cc1OC | 3.82%
29 | CCCCn1c(SCC(=O)N2CCCC2=O)nc2cc(S(N)(=O)=O)ccc21 | 0%
30 | COc1ccc(CN2CCN(C(=O)CCC(=O)Nc3nnc(C(C)C)s3)CC2)cc1F | 10.4%
31 | CCSCc1nc(N)nc(NCCc2ccccc2)n1 | -1.03%
32 | Cc1cc(C(=O)OCC(=O)N2c3ccccc3NC(=O)C2(C)C)c(C)n1-c1ccccc1 | 15.2% (active)
33 | COc1ccc(C2/C(=C(/O)c3ccccc3)C(=O)C(=O)N2c2ncccn2)cc1OC (stereo not given) | -1.25%
34 | COc1ccc(/C(=N\O)c2nccc3cc(OC)c(OC)cc23)cc1OC | 24.7% (active)
35 | COC(=O)COc1ccc(C2NC(=O)NC(C)=C2C(=O)NCc2ccccc2)cc1OC (stereo not given) | -4.71%
36 | COc1cccc(NC(=O)CSc2nnc(-c3cccnc3)o2)c1 | 14.9% (active)
37 | CC(=O)Nc1ccc(S(=O)(=O)N2CCC(N(C)CCC(C)C)CC2)cc1 | 6.97%
38 | O=C(Oc1ccc2c(c1)CCC2)N1CCOCC1 | -4.84%
39 | CC(C)COP(=O)(c1ccc(N(C)C)cc1)C(Nc1ccccc1)c1cccnc1 (stereo not given) | -1.14%
40 | C=C1c2c(Cl)ccc(O)c2C(O)=C2C(=O)[C@]3(O)C(O)=C(C(N)=O)C(=O)[C@@H](N(C)C)[C@@H]3[C@@H](O)C12 (stereo not given in full) | -1.23%
41 | O=C(c1ccc(NS(=O)(=O)c2ccc3[nH]c(=O)[nH]c3c2)cc1)N1CCCCC1 | 2.95%
42 | O=C(c1ccco1)N1CCN(C(=O)c2ccc(COc3ccc(F)cc3)o2)CC1 | 2.33%
43 | O=C(NCc1ccccc1Cl)C1CCN(S(=O)(=O)c2cccc3nonc23)CC1 | 0.64%
44 | c1ccc(-c2nnc3n2NC(c2ccc4c(c2)OCO4)S3)cc1 (stereo not given) | -0.81%
45 | Cc1ccc(NC(=O)CN(C)Cc2ccc(F)cc2)c([N+](=O)[O-])c1 | 1.68%
46 | C=CCn1c(=NC(=O)c2ccc(S(=O)(=O)N3CCCC3)cc2)sc2cc(NC(C)=O)ccc21 | 1.21%

Row | SMILES | activation
47 | CC(=O)Nc1ccc(OCC(O)CN2CCN(c3ccccc3Cl)CC2)cc1 (stereo not given) | 2.24%
48 | N#CCSc1nn(-c2ccc(F)cc2)c(=S)s1 | 15.4% (active)
49 | CC1=NCCN1S(=O)(=O)c1cccc([N+](=O)[O-])c1 | -2.76%
50 | CCOc1ccccc1NS(=O)(=O)c1cc2c3c(c1)C(C)C(=O)N3CCC2 (stereo not given) | 5.3%
51 | O=C(Nc1ccc2sc3ccccc3c(=O)c2c1)c1ccccc1Cl | -3.04%
52 | CC(C)NS(=O)(=O)c1ccc(CCC(=O)N2CCOCC2)cc1 | -3.51%
53 | CCOCCCNC(=O)C(=O)NCCCOCC | 0.95%
54 | CCCCNc1c(-c2cccc(Sc3ccc(OC)cc3)c2)nc2ccccn12 | 23.6% (active)
55 | Cc1ccc(/C=N/NC(=S)NC2CCCCC2)o1 | 4.42%
56 | CCCNS(=O)(=O)c1ccc(CCC(=O)N2CCCC2)cc1 | 0.26%
57 | O=C(NCc1ccccc1)[C@@H]1CSC2c3ccccc3C(=O)N21 (stereo not given in full) | 1.3%
58 | Cc1ccc(CN2CCN(c3ncccn3)CC2)c(C)c1 | 25.6% (active)
59 | Cc1nn(C)cc1S(=O)(=O)N1CCN(c2ccc(F)cc2)CC1 | -4.86%
60 | CC(=O)c1ccc(OCCCC(=O)Nc2ccc(C)c(S(=O)(=O)N3CCOCC3)c2)cc1 | 4.29%
61 | COCc1cc(=O)oc2cc(NS(=O)(=O)c3ccc(C)cc3)ccc12 | 6.31%
62 | CCn1cc(C(=O)OCC(=O)Nc2cccc(C)c2)c(=O)c2ccc(C)nc21 | 20.9% (active)
63 | COc1ccc(C(=O)OCC(=O)NC(=O)CCSc2ccccc2)cc1 | 1.32%
64 | COc1ccc(NC(=O)CSc2nc(SC)ns2)c(OC)c1 | 0.26%
65 | COC(=O)c1ccc(CSc2nncn2N)cc1 | -0.96%
66 | CCOC(=O)c1cc(-c2ccccc2C)n(Cc2cc(C)no2)n1 | 22.5% (active)
67 | CC[C@@H](C)[C@H](NC(=O)CCc1c(C)c2cc3c4c(oc3c(C)c2oc1=O)CCCC4)C(=O)O | 6.8%
68 | O=C(OCc1cn([C@H]2C[C@H](c3ccccc3)N(C(=O)c3cccs3)C[C@@H]2O)nn1)c1ccccc1 | 0.06%
69 | COCc1cc(C(C)=O)ccc1OC | 2.94%

Row | SMILES | activation
70 | CC(C)COC(=O)n1c(=O)oc2ccc(S(=O)(=O)N3CCCCC3)cc21 | 0.93%
71 | Cc1ccc(S(=O)(=O)/N=C(\N)c2ccc(F)cc2)cc1 | 0.59%
72 | COc1ccc(N2CC(C(=O)NCCN3C(=O)S/C(=C\c4cccnc4)C3=O)CC2=O)c(OC)c1 (stereo not given) | 18.4% (active)
73 | O=C(OCC(=O)N1CCOCC1)c1ccc(N2CCOCC2)c([N+](=O)[O-])c1 | -5.4%
74 | NNc1cccc(C=Cc2ccccc2)cc1=O | 15.7% (active)
75 | COc1ccc2[nH]c(C)c(CCN(Cc3cccs3)C(=S)Nc3ccccc3OC)c2c1 | 10.5%
76 | CCCCOCCCNC(=O)C[C@@H]1C[C@@]2(C(=O)OC)CCCCC=C2N(CCC2=CCCCC2)C1=O | -1.53%
77 | CCCCC1N2CC3([N+](=O)[O-])CN1CC([N+](=O)[O-])(C2)C3(C)C (stereo not given) | -2.15%
78 | Nc1[nH][nH]c(=O)c1N=Nc1ccc2c(c1)OCO2 | -2.91%
79 | CCOC(=O)c1cccc(NC(=O)C2CCN(c3ncnc4c3nc3n4CCCCC3)CC2)c1 | -3.05%
80 | COc1cc2ccc(C(C)=O)c(O)c2cc1OC | -4.06%
81 | COc1ccccc1N1CC(C(=O)NCCN2C(=O)S/C(=C\c3cccnc3)C2=O)CC1=O (stereo not given) | -0.83%
82 | COc1ccccc1CNC(=O)[C@@H]1CCCN1C(=O)[C@@H]1Cc2ccccc2CN1C(=O)OC(C)(C)C | -8.22%
83 | CC(C)(C)NC(=O)C(=O)NCc1ccncc1 | -5.23%
84 | C=CCn1c(CCNC(=O)c2cccs2)n[nH]c1=S | 4%
85 | Cc1ccc(Cn2cc(CN3CC(N4CCN(C)CC4)CS3(=O)=O)nn2)cc1 (stereo not given) | -3.17%
86 | CC1(Cc2cccc(C#N)c2)C(=O)Nc2ccc(-c3cccc(C(F)(F)F)c3)cc21 (stereo not given) | 16.7% (active)
87 | CC(=O)c1c(C)n([O-])c2ccccc2[n+]1=O | 4.16%
88 | COc1ccc(CCNC(=O)C2CCCN2C(=O)Nc2ccccc2)cc1OC (stereo not given) | -3.12%
89 | Cc1cccc(CN2CCN(C3CN(Cc4cn(Cc5cc(C)cc(C)c5)nn4)S(=O)(=O)C3)CC2)c1 (stereo not given) | 19.3% (active)
90 | CCNC(=O)c1cc2c(c(-c3cccc(-c4cncnc4)c3)n1)[C@H](CCO)N(C(C)=O)C2 | -0.81%
